# Measured values published in PMC5540273 (PLoS ONE, 2017).
# Key:
# Conditions in all cases: concentration: 1 μM, replicates: in singlicate; n = 1
# MAP3K15 = test system: MAP3K15
# MAP3K1 = test system: MAP3K1
# MAP3K2 = test system: MAP3K2
# MAP3K3 = test system: MAP3K3
# MAP3K4 = test system: MAP3K4
# MAP4K2 = test system: MAP4K2
# MAP4K3 = test system: MAP4K3
# MAP4K4 = test system: MAP4K4
# MAP4K5 = test system: MAP4K5
# MAPKAPK2 = test system: MAPKAPK2
# MAPKAPK5 = test system: MAPKAPK5
# MARK1 = test system: MARK1
# MARK2 = test system: MARK2
# MARK3 = test system: MARK3
# MARK4 = test system: MARK4
# MAST1 = test system: MAST1
# MEK1 = test system: T1, MEK1
# T1 construct: gene MAP2K1
# MEK2 = test system: T2, MEK2
# T2 construct: gene MAP2K2
# MEK3 = test system: T3, MEK3
# T3 construct: gene MAP2K3
# MEK4 = test system: T4, MEK4
# T4 construct: gene MAP2K4
# 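Further: KINOMEscan kinase panel screen.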
Compound,%Inh (MAP3K15) [%],%Inh (MAP3K1) [%],%Inh (MAP3K2) [%],%Inh (MAP3K3) [%],%Inh (MAP3K4) [%],%Inh (MAP4K2) [%],%Inh (MAP4K3) [%],%Inh (MAP4K4) [%],%Inh (MAP4K5) [%],%Inh (MAPKAPK2) [%],%Inh (MAPKAPK5) [%],%Inh (MARK1) [%],%Inh (MARK2) [%],%Inh (MARK3) [%],%Inh (MARK4) [%],%Inh (MAST1) [%],%Inh (MEK1) [%],%Inh (MEK2) [%],%Inh (MEK3) [%],%Inh (MEK4) [%]
Cc1ccc(NC(=O)c2ccc(Cl)c(Cl)c2)cc1-c1ccc(C(=O)Nc2ccncc2)cc1 [GSK1398460],0,8,1,0,45,0,0,1,0,15,0,7,0,0,16,0,0,0,0,0
O=C(Nc1c(F)cccc1F)c1cc(C(=O)c2ccccc2F)c[nH]1 [GSK1326180],0,0,0,0,42,0,0,19,0,8,0,0,0,3,9,0,0,0,0,10
CS(=O)(=O)c1cccc(CNc2nc(Nc3ccc4c(c3)CCC(=O)N4)ncc2C(F)(F)F)c1,0,0,62,46,81,0,0,41,0,0,0,35,16,56,46,0,0,58,61,56
Nc1ncnc2scc(-c3ccc(NC(=O)Cc4cc(F)ccc4F)cc3)c12.O=C(O)C(F)(F)F [SB-731254-M],24,10,82,63,22,16,54,1,70,35,10,27,31,0,6,21,24,19,23,18
Nc1cccc(-c2ccc3c(N)n[nH]c3c2)c1 [GSK2193613],0,100,0,0,4,91.1,1,19,0,0,0,0,0,0,0,0,53,39,0,12
O=C(O)C(F)(F)F.O=c1[nH]ccc2nc(N[C@@H]3CCNC3)nc(Nc3ccc4c(c3)S(=O)(=O)CC4)c12 [GSK2181306],49,28,85,76,34,100,96,92.6,95.6,33,90.4,65,91.7,70,81,12,97.5,94.7,93.5,91
CN(C)CCOc1ccc(-c2cc(-c3ccc(Cl)c(O)c3)c(-c3ccncc3)[nH]2)cc1.Cl.Cl [SB-684387],50,0,0,0,17,27,0,22,3,12,29,0,14,14,0,52,0,35,5,10
CCOc1nccc(-c2c(-c3ccc(F)cc3)ncn2C2CCNCC2)n1 [SB-249175],57,42,10,7,11,100,0,31,27,0,39,3,29,0,0,0,28,31,43,21
CN(C)CCNS(=O)(=O)c1ccc(-c2ccnc3[nH]ccc23)cc1 [GSK977620],14,11,49,19,0,11,31,20,8,0,0,8,31,13,2,0,0,0,10,19
CN(c1ccc(F)c(NC(=O)c2cccc(OC(C)(C)C#N)c2Cl)c1)c1ccc2nc(NC(=O)C3CC3)sc2n1,0,0,0,15,0,0,0,75,0,0,0,0,0,0,0,40,61,49,0,26
O=C(Nc1n[nH]c2nc(-c3cccc(O)c3)ccc12)C1CC1 [SB-711805],15,17,14,50,0,9,0,13,0,0,3,31,30,0,0,42,10,10,41,12
COC(=O)Nc1nc2cc(Oc3ccc(NC(=O)Nc4cccc(SC)c4)cc3)ccc2[nH]1.Cl [GW697999],0,15,1,0,0,0,0,0,0,0,0,0,0,0,9,14,0,0,0,12
Nc1ncc(-c2cn[nH]c2)c2scc(-c3ccc4c(c3)CCN4C(=O)Cc3ccccc3)c12 [GSK2593067],22,24,91,79,86,87,98.9,27,99.6,0,0,0,7,0,7,0,0,0,0,60
COc1cccc2c(-c3ccncc3)c(-c3ccc(F)cc3)nn12 [GW468513],0,5,3,0,6,0,0,33,2,13,0,0,0,0,3,15,0,1,0,19
